# Data reported in the supplement of paper PMC8387472.
# Columns and labels:
# Conditions in all cases: mESC; 2uM; 72 h treatment, harvest day 5
# [1] = compound: O=C1Cc2c([nH]c3ccc(Br)cc23)-c2ccccc2N1 [Kenpaullone]; assay: fraction of microhomology deletions among edited reads; higher = more MH deletions
# [2] = compound: O=c1c(-c2ccc(O)cc2)coc2cc(O)cc(O)c12 [Genistein]; assay: as above
# [3] = compound: O=c1cc(N2CCOCC2)oc2c(-c3ccc4c(c3)OCCO4)csc12; assay: as above
# [4] = compound: S=c1[nH]cnc2nc[nH]c12 [Mercaptopurine (6-MP)]; assay: as above
# [5] = compound: S=c1nc[nH]c2nc[nH]c12 [6-Mercaptopurine (6-MP) Monohydrate]; assay: as above
# [6] = compound: CC(=O)O/N=C1\C(=O)N(Cc2cc(Cl)ccc2Cl)c2ccc(Cl)cc21; assay: fraction of 1-bp insertions among edited reads; higher = more 1-bp insertion outcomes
# [7] = compound: CC(C)(C#N)c1ccc(N2C(=O)OCc3cnc4ccc(-c5cnc6ccccc6c5)cc4c32)cc1; assay: as above
# [8] = compound: CCCCOc1c(C(=O)c2c(F)cc(C)cc2F)c[nH]c2nncc1-2; assay: as above
# [9] = compound: CCN1CCN(CC(=O)Nc2ccc(-c3cccc4c(=O)cc(N5CCOCC5)oc34)c3sc4ccccc4c23)CC1; assay: as above
# [10] = compound: CCc1c2c(nc3ccc(OC(=O)N4CCC(N5CCCCC5)CC4)cc13)-c1cc3c(c(=O)n1C2)COC(=O)[C@]3(O)CC [Irinotecan HCl Trihydrate]; assay: as above
# [11] = compound: CCn1c(=O)c(-c2ccc(Cl)cc2Cl)cc2cnc(Nc3ccc(N4CCNCC4)c(F)c3)nc21; assay: as above
# [12] = compound: CNc1ccc([N+](=O)[O-])c(Nc2ccc3[nH]ncc3c2)n1; assay: as above
# [13] = compound: CO[C@H]1/C=C/O[C@@]2(C)Oc3c(C)c(O)c4c(O)c(c(/C=N/N5CCN(C6CCCC6)CC5)c(O)c4c3C2=O)NC(=O)/C(C)=C\C=C\[C@H](C)[C@H](O)[C@@H](C)[C@@H](O)[C@@H](C)[C@H](OC(C)=O)[C@@H]1C [Rifapentine]; assay: as above
# [14] = compound: COc1ccccc1-c1cc(Nc2cccc(CS(N)(=O)=O)c2)ncn1; assay: as above
# [15] = compound: C[C@@H]1CN(CC(=O)Nc2ccc3c(c2)Cc2cccc(-c4cc(=O)cc(N5CCOCC5)o4)c2S3)C[C@H](C)O1; assay: as above
# [16] = compound: Cc1cc(C)nc(SCC(=O)Nc2ncc(Cc3cccc4ccccc34)s2)n1; assay: as above
# [17] = compound: Cc1ccc(C(=O)NCCCCCC(=O)Nc2ccccc2N)cc1; assay: as above
# [18] = compound: Cc1cccc(CC(=O)N2CCc3c2ccc(-c2cn(C)c4ncnc(N)c24)c3F)n1; assay: as above
# [19] = compound: NC(=O)c1ccc2nc(-c3ccc(Oc4ccc(Cl)cc4)cc3)[nH]c2c1 [Chk 2 inhibitor II (BML-277)]; assay: as above
# [20] = compound: Nc1cc(F)ccc1NC(=O)c1ccc(CNC(=O)/C=C/c2cccnc2)cc1 [Tucidinostat (Chidamide)]; assay: as above
Target,fraction of microhomology deletions among edited reads [1],fraction of microhomology deletions among edited reads [2],fraction of microhomology deletions among edited reads [3],fraction of microhomology deletions among edited reads [4],fraction of microhomology deletions among edited reads [5],fraction of 1-bp insertions among edited reads [6],fraction of 1-bp insertions among edited reads [7],fraction of 1-bp insertions among edited reads [8],fraction of 1-bp insertions among edited reads [9],fraction of 1-bp insertions among edited reads [10],fraction of 1-bp insertions among edited reads [11],fraction of 1-bp insertions among edited reads [12],fraction of 1-bp insertions among edited reads [13],fraction of 1-bp insertions among edited reads [14],fraction of 1-bp insertions among edited reads [15],fraction of 1-bp insertions among edited reads [16],fraction of 1-bp insertions among edited reads [17],fraction of 1-bp insertions among edited reads [18],fraction of 1-bp insertions among edited reads [19],fraction of 1-bp insertions among edited reads [20]
"44.0 (DMSO control at this site: 1-bp insertion 0.181, MH deletion 0.512, edited 0.123) ACACATACCTTCTTCGAGGCAGCCAGCATGATGAGACAGGTCTCCCACAAACACATCGTGT",0.473,0.525,0.537,0.499,0.523,0.159,0.185,0.221,0.0636,0.21,0.198,0.251,0.174,0.233,0.418,0.192,0.2,0.282,0.166,0.238
"43.0 (DMSO control at this site: 1-bp insertion 0.134, MH deletion 0.714, edited 0.104) AGTTTAACTTACTCCGGCCAAAAAAGAACTGCACCTCTGGAGCGGGTTAGTGGTGGTGGTA",0.658,0.671,0.688,0.614,0.592,0.0687,0.0941,0.0843,0.0439,0.113,0.0588,0.0932,0.0993,0.101,0.118,0.0918,0.0831,0.0629,0.1,0.0828
"40.0 (DMSO control at this site: 1-bp insertion 0.072, MH deletion 0.192, edited 0.189) GCGAATCAACTGTTCAACAACAGCAGCAGCCACCTGGAGGACTACAGTGGCCTGTCCGTGT",0.124,0.192,0.211,0.145,0.137,0.0727,0.0752,0.072,0.0486,0.0746,0.0675,0.0835,0.0737,0.076,0.124,0.0746,0.0721,0.0741,0.0639,0.0778
"41.0 (DMSO control at this site: 1-bp insertion 0.022, MH deletion 0.754, edited 0.115) AAAGAGACAGCAGGTATGAATCCATCTTCCTGACCCTTGGGACCAGCCGGGGCAGTGAAGC",0.672,0.753,0.762,0.701,0.674,0.0367,0.0302,0.0252,0.0166,0.0367,0.0239,0.0181,0.018,0.0187,0.0495,0.0288,0.0318,0.0382,0.0265,0.0195
"25.0 (DMSO control at this site: 1-bp insertion 0.017, MH deletion 0.774, edited 0.143) GGGCCTGAATGGTGTGGACATCTACTCGCTGGTGAGCTGGTGACTGAAAACATTCAGTGGC",0.739,0.773,0.772,0.71,0.694,0.0158,0.0262,0.017,0.0169,0.0204,0.0225,0.0261,0.0237,0.0265,0.0481,0.0281,0.0223,0.0292,0.0214,0.0363
21.0 CGATTGAGAGTCAAACGGGCCAGAAAACTCCGGGAACGGGCCAGAAAACTCCGGGGCATGG,0.17,0.202,0.158,0.16,0.165,0.0304,0.021,0.0327,0.0195,0.0253,–,0.026,0.0143,0.0287,0.0355,0.0108,0.0393,–,0.0251,0.0194
"39.0 (DMSO control at this site: 1-bp insertion 0.328, MH deletion 0.371, edited 0.204) CTGCACAGTCACTTAGGATAGGAGAAGATGATGTATAGGGTTTAGTGGGAGATGTTGCAAG",0.264,0.404,0.406,0.356,0.371,0.334,0.385,0.418,0.163,0.423,0.383,0.466,0.39,0.442,0.804,0.396,0.384,0.463,0.404,0.487
"38.0 (DMSO control at this site: 1-bp insertion 0.063, MH deletion 0.487, edited 0.17) GGGCTGGGTGCTAAAATGAGGAGCTCCAAGAAGACTGAGGTGAACCTGGAGGCCCCTGAGC",0.414,0.462,0.476,0.474,0.468,0.0549,0.0615,0.0554,0.0485,0.0536,0.0578,0.0482,0.0681,0.0731,0.178,0.0549,0.0526,0.0567,0.0523,0.0633
"16.0 (DMSO control at this site: 1-bp insertion 0.172, MH deletion 0.29, edited 0.05) CGGACTGCACACATGGGTAGGATCGTGCACGCGAGGTAGGATCGTGCACGCGAAGTTATTC",0.327,0.305,0.257,0.314,0.294,0.169,0.15,0.138,0.0987,0.184,0.169,0.225,0.14,0.213,0.32,0.169,0.149,0.208,0.191,0.172
23.0 AGAACAAAGCGCTCATATAACGATATGGGGGGTTATGGGGGGTTGAATTGCTTCAGCACGA,–,–,–,–,–,–,–,–,–,–,–,0.00131,–,–,–,–,–,–,–,–
27.0 CCAGAATTAGAACATATCATCTGGACCCTTTTCCATCTGGACCCTTTTCCAGCACACCCTG,0.0808,0.0896,0.137,0.197,0.147,0.107,0.141,0.138,–,0.178,–,0.13,0.109,0.108,–,0.124,0.149,–,–,0.137
"22.0 (DMSO control at this site: 1-bp insertion 0.573, MH deletion 0.229, edited 0.045) CTGATGGTTGAAGGATTTAGCCGGGGTCCTAGACGCCGGGGTCCTAGACGAAAGGGCCACG",0.116,0.139,0.146,0.107,0.155,0.62,0.564,0.613,0.302,0.604,0.614,0.667,0.644,0.619,0.778,0.573,0.653,0.725,0.508,0.53
"26.0 (DMSO control at this site: 1-bp insertion 0.518, MH deletion 0.262, edited 0.026) AGGGCGCGCCCCACGCACTCTGCGGCAAGTCCCTCTGCGGCAAGTCCTCGGCCCGGAAGAC",0.244,0.296,0.338,0.311,0.297,0.507,0.45,0.513,0.131,0.466,0.484,0.558,0.515,0.49,0.691,0.495,0.494,0.525,0.452,0.5
"35.0 (DMSO control at this site: 1-bp insertion 0.01, MH deletion 0.72, edited 0.098) CCACTTTTAGAGAGGGTGAAAATCATCAGTTATCATCAGGGCAACAAATTGCTTTCTCCTA",0.683,0.77,0.809,0.684,0.657,0.0261,0.0309,0.00887,0.0214,0.0184,0.0264,0.00485,0.0103,0.0267,0.125,0.0279,0.0384,0.0134,0.0163,0.0535
"0.0 (DMSO control at this site: 1-bp insertion 0.463, MH deletion 0.339, edited 0.14) AGGATTACCGAGACCTACGCGAACCGAAATCGCTGTCCGGTGCGCAAGCAGGGCTGGCGTC",0.22,0.34,0.384,0.288,0.282,0.437,0.497,0.504,0.175,0.456,0.394,0.535,0.468,0.559,0.793,0.523,0.498,0.526,0.495,0.534
"4.0 (DMSO control at this site: 1-bp insertion 0.146, MH deletion 0.523, edited 0.125) ACGCCTTAGTGCACGAGTGACGGGATAATGTGGTCTCAGGTAATTGATAGGCTTCCAACTT",0.475,0.553,0.586,0.478,0.463,0.121,0.127,0.152,0.0339,0.116,0.102,0.165,0.101,0.15,0.416,0.132,0.145,0.167,0.102,0.171
"42.0 (DMSO control at this site: 1-bp insertion 0.145, MH deletion 0.655, edited 0.132) GGGCTAAACCTATGAGCACAGTAGAACTAAGGGTGGGTGGTGTAGCTAAAGAACTTGACCA",0.557,0.662,0.691,0.589,0.567,0.116,0.148,0.144,0.0719,0.125,0.133,0.175,0.139,0.162,0.436,0.149,0.138,0.158,0.15,0.203
"34.0 (DMSO control at this site: 1-bp insertion 0.184, MH deletion 0.385, edited 0.103) ATTATAGGACCCTGAGGGAGCAGAGATGTGGGAATGGGGGCCGAGCCAATTGTGATGTAAG",0.473,0.534,0.476,0.424,–,0.157,0.154,0.172,0.0647,0.184,0.153,0.199,0.159,0.169,0.361,0.165,0.208,0.197,0.148,0.184
46.0 TTAAGAGCAATGTTCACGCAACTTGAAATTATATCTGTGGTCTTCAAATTGTCTTTTGTCA,–,0.375,–,–,0.33,–,0.09,0.208,–,–,–,0.243,0.165,–,–,–,0.222,–,–,0.178
